Seven molecules from PubChem BioAssay (NCATS) can be followed below.

Values joined by “and” are separate entries in the source; they are usually repeats but may differ in a detail not shown here. Identical values can stand only once. Results filed as inconclusive are left out. Active and inactive are the calls of the source. Unless noted, calls follow the shape of the dose curve; as a rule, active = well fitted curve in the direction sought with a large enough effect; inconclusive = small, poorly fitted or top-dose-only effect, or another doubt; inactive = no such curve, though single readings can be large; an effect the other way counts as inactive or inconclusive.

The subject of assay [1] is Zika virus NS2B-NS3 protease. Description: Primary screen GU AMC qHTS for Zika virus inhibitors (AID 1347154).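 Also: 0% = no-inhibitor control and -100% = no-enzyme control; nearly all actives have a fitted effect of over 70% in size.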 The gist of the method: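 Unlinked Zika NS2B hydrophilic domain–NS3 protease complex at 25 nM in 10 mM Tris-HCl pH 8.0, 0.01% Tween 20, with an AMC peptide substrate. Fluorescence change (340/450 nm) over 15 min at room temperature, normalized to controls, fitted to 4-parameter Hill.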
On the technique in general: In qHTS, concentration-response curves come from the screen itself.

The target of assay [2] is Cytochrome P450 1A2 (Homo sapiens) (UniProt P05177). Description: p450-cyp1a2 (AID 410; calls by dose curve; also: potency is read from the fitted curve at half-maximal effect). The gist of the method: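 Luminescent readout of luciferin formed from Luciferin-ME by human CYP1A2; data normalized against complete inhibition by 57 uM furafylline. Enzyme 20nM, substrate 100uM at Km, 100mM KPO4 buffer, 60 min reaction at room temperature.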
Assay [3] has as its target Glucocorticoid receptor (Homo sapiens) (UniProt P04150). Description: GR-GFP Redistribution (AID 450;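 active = compounds whose dose series gives a full or clear partial fitted curve of increased nuclear translocation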; also: potency is read from the fitted curve at half-maximal effect). Particulars: U2OS GR-GFP nuclear translocation, laser cytometry, 2 h.
Assay [4] shares this target. Description: GR-EFC Redistribution (AID 451; calls by dose curve; also: potency is read from the fitted curve at half-maximal effect). The conditions noted are these: CHO-K1 GR-EFC translocation, beta-gal luminescence, 2 h. Put shortly:
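CHO-K1 cells expressing nuclear EA and GR-ED fragments of b-gal; compounds titrated up to 46 uM final, 2 h at 37 C. GR nuclear translocation read as complemented b-gal luminescence after 1 h RT detection.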

The target in assay [5] is Mitogen-activated protein kinase 10 (Mus musculus) (UniProt Q61831). Description: JNK3 AlphaScreen Assay (AID 530; active = well fitted curve in either direction with a large enough effect, not every such curve was filed as active;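 also: kinase came from lysate of stimulated human HepG2 cells; signal reports phosphorylation of biotinylated GST-cJun 1-79 at Ser73 with 10 µM ATP; % is scaled to controls: 0 for no effect and ±100 for the full control effect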). The gist of the method:
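Pre-activated (IL-1β/TNFα) JNK3 in HepG2 lysates phosphorylates biotin-GST-cJun(1-79), 10 uM ATP; anti-phospho-cJun(Ser73) AlphaScreen read at room temperature, pH 7.6 Tris buffer. Compounds pre-incubated 15 min as titrations.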

The target of assay [6] is Cytochrome P450 3A4 (Homo sapiens) (UniProt P08684). Description: qHTS Assay for Activators of Cytochrome P450 3A4 (AID 885). Also: nearly all actives have a fitted effect of over 65% in size. Put shortly:
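Human CYP3A4 (20 nM) with Luciferin-PPXE at 25 uM (its KM) in 200 mM KPO4; 10 min compound preincubation, then NADPH regeneration and 60 min reaction at RT. Luciferin read by luminescence; normalized to 57 uM ketoconazole full inhibition.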

Assay [7] has as its target Ubiquitin carboxyl-terminal hydrolase 1 (Homo sapiens) (UniProt O94782). The assay can be described thus: Inhibitors of USP1/UAF1: Pilot qHTS (AID 504865).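 Also: rhodamine fluorescence freed from ubiquitin-rhodamine substrate followed over time; top concentration of the series differs between compounds; % is scaled to controls: 0 for no effect and ±100 for the full control effect; nearly all actives have a fitted effect of over 35% in size.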 Put shortly: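 Enzyme-free wells gave the negative control, while test wells held 1nM USP1/UAF1 preincubated with compound for 15 min at room temperature. Ub-Rho at 150nM final started the reaction, and fluorescence at 480/540 nm was recorded kinetically.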

The target of assay [8] is DNA dC->dU-editing enzyme APOBEC-3G (Homo sapiens) (UniProt Q9HC16). Description: qHTS for inhibitors of Vif-A3G interactions: Validation (AID 588379). Also: 0% is about no effect. The gist of the method:
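HeLa cells stably expressing Vif and A3G-eYFP, 700 cells/well, incubated overnight at 37 deg C, then exposed to compound overnight at 37 deg C. Inhibition of Vif-mediated degradation read as increased yellow fluorescence (Ex 488/Em 500-530) by laser-scanning cytometry.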

Assay [9] can be described thus: Counterscreen qHTS for small molecule stabilizers of the endoplasmic reticulum resident proteome: GLuc-NoTag assay (AID 1508627). Also: potency is read from the fitted curve at half-maximal effect.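 As to activity change, negative = inhibition: 0% = thapsigargin alone and -100% = DMSO vehicle control.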 Put shortly: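 SH-SY5Y cells stably expressing constitutively secreted GLuc without SERCaMP tag, exposed to compound for 19 hr, then to 100 nM thapsigargin for 4 hr at 37C. Medium luciferase was read by coelenterazine luminescence without lysis.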
On the technique in general: A counterscreen serves to expose hits that act by an unwanted route or on another target.

A short description of assay [10]: Cell Viability qHTS for small molecule stabilizers of the endoplasmic reticulum resident proteome (AID 1508629).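 Also: human SH-SY5Y neuroblastoma cells carrying the GLuc-SERCaMP reporter; compound exposure about 46 h in total before the viability read; % is scaled to controls: 0 for no effect and ±100 for the full control effect.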 Particulars: cell viability counter-screen, 100 nM thapsigargin for final 4 h.
Assay [11] is described as follows: Confirmatory qHTS for small molecule stabilizers of the endoplasmic reticulum resident proteome: Secreted ER Calcium Modulated Protein (SERCaMP) assay (AID 1508628). Also: potency is read from the fitted curve at half-maximal effect; nearly all actives have a fitted effect of over 40% in size. The gist of the method: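 SH-SY5Y cells stably expressing GLuc-SERCaMP, treated 16 h with compound (primary 1.53, 7.67, 38.3 uM; confirmation 11 concentrations, up to 76.6 uM), then 100 nM thapsigargin for 4 h. Secreted Gaussia luciferase in medium read by coelenterazine luminescence.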

Assay [12] concerns the target Cytochrome P450 3A4 (Homo sapiens) (UniProt P08684). The assay can be described thus: qHTS Assay for Inhibitors and Substrates of Cytochrome P450 3A4 (AID 884). Also: potency is read from the fitted curve at half-maximal effect; nearly all actives have a fitted effect of over 50% in size. Put shortly:
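20 nM human CYP3A4 with 25 uM Luciferin-PPXE (at KM) in 200 mM KPO4, preincubated 10 min with compound; NADPH regeneration started a 60 min RT reaction. Luciferin detected by luminescence, normalized to 57 uM ketoconazole as full inhibition.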

Assay [13] deals with Cytochrome P450 2D6 (Homo sapiens) (UniProt P10635). Description: qHTS Assay for Inhibitors and Substrates of Cytochrome P450 2D6 (AID 891). Also: potency is read from the fitted curve at half-maximal effect; nearly all actives have a fitted effect of over 60% in size. The gist of the method:
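Human CYP2D6 (5 nM) with 30 uM Luciferin-ME EGE (at Km) in 100 mM KPO4, compound preincubated 10 min, then NADPH regeneration system for 60 min at room temperature. Luciferin read by luminescence; normalized to 1.43 uM quinidine.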

The target of assay [14] is Cytochrome P450 2C19 (Homo sapiens) (UniProt P33261). Description: qHTS Assay for Inhibitors and Substrates of Cytochrome P450 2C19 (AID 899). Also: potency is read from the fitted curve at half-maximal effect; nearly all actives have a fitted effect of over 60% in size. Put shortly: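 5 nM human CYP2C19 with 10uM Luciferin-H EGE (at KM) in 50mM KPO4, compound preincubated 10 min at 37C, then NADPH regeneration for 60 min at 37C. Luciferin read by luminescence after detection reagent; normalized to 57uM ketoconazole as full inhibition.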

Assay [15] is described as follows: qHTS Assay for Lipid Storage Modulators (AID 1519; calls by dose curve; as to activity change, negative = inhibition: % is scaled to controls: 0 for no effect and ±100 for the full control effect). Particulars: Drosophila S3 cells, BODIPY lipid droplet/cell ratio, laser cytometry, cells loaded with oleic acid. Put shortly:
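Cells seeded at 5,000 per well were treated with compounds over a concentration series and loaded with oleic acid (400 uM, as added). Lipid droplet fluorescence (488 nm excitation, 500-530 nm channel) was read by laser-scanning cytometry and normalized to 20 uM Triacsin C.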

Sequence of Cytochrome P450 3A4 (Homo sapiens) (P08684 whole entry, looked up): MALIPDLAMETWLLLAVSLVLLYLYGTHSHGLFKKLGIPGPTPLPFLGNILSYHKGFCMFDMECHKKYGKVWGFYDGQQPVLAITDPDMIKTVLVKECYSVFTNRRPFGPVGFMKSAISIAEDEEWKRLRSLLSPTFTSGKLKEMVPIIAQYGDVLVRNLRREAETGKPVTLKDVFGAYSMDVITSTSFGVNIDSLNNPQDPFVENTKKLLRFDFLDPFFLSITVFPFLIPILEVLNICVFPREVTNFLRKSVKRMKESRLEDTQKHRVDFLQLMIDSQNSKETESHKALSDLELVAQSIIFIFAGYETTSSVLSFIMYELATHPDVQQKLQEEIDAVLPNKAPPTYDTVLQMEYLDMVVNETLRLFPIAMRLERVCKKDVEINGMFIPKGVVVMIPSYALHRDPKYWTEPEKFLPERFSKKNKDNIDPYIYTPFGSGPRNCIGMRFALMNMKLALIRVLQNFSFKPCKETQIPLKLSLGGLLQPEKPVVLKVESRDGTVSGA
Sequence of Glucocorticoid receptor (Homo sapiens) (P04150 whole entry, looked up): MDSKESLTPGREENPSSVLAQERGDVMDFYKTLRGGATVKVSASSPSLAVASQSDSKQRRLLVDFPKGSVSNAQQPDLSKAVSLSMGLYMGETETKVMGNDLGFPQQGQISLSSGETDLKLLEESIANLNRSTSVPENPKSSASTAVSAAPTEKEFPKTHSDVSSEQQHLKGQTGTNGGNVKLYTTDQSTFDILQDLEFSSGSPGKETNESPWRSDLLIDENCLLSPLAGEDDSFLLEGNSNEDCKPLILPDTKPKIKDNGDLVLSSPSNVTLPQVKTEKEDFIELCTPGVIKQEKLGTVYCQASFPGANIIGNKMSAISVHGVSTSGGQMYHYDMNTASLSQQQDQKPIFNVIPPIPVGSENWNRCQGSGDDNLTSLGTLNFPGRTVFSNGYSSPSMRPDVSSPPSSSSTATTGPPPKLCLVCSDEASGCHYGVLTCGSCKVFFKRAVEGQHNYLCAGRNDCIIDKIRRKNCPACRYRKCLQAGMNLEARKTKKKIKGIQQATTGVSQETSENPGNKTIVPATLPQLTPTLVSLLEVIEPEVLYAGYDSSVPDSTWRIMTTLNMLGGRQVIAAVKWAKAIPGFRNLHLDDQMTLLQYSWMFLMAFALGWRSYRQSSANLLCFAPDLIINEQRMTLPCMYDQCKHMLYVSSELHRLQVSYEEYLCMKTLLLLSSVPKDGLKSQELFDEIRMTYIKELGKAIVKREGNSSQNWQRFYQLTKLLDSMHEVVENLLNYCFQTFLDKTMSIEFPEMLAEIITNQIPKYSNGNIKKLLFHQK
Sequence of DNA dC->dU-editing enzyme APOBEC-3G (Homo sapiens) (Q9HC16 whole entry, looked up): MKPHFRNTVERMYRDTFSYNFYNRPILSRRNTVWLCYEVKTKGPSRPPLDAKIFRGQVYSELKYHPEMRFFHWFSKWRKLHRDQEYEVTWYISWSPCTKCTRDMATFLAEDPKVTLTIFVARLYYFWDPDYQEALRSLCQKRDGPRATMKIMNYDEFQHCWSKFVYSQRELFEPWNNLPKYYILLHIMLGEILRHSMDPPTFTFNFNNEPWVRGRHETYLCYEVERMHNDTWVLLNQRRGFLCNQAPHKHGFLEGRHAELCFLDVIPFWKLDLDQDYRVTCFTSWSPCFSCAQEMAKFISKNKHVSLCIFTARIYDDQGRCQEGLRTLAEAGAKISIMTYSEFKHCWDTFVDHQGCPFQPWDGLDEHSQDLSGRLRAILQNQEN
Sequence of Cytochrome P450 1A2 (Homo sapiens) (P05177 whole entry, looked up): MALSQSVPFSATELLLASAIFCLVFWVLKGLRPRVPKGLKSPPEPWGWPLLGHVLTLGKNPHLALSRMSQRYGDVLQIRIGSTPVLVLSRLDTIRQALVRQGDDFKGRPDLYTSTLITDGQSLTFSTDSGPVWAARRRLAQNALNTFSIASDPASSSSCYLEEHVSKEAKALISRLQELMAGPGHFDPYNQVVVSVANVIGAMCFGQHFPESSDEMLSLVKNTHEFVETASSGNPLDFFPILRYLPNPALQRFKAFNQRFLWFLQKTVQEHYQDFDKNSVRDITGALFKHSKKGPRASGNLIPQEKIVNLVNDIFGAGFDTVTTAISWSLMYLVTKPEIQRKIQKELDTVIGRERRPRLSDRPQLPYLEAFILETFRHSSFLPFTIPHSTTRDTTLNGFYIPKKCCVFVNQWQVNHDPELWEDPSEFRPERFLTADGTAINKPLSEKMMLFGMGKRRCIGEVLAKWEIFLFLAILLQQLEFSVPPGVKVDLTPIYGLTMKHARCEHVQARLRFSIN
Sequence of Ubiquitin carboxyl-terminal hydrolase 1 (Homo sapiens) (O94782 whole entry, looked up): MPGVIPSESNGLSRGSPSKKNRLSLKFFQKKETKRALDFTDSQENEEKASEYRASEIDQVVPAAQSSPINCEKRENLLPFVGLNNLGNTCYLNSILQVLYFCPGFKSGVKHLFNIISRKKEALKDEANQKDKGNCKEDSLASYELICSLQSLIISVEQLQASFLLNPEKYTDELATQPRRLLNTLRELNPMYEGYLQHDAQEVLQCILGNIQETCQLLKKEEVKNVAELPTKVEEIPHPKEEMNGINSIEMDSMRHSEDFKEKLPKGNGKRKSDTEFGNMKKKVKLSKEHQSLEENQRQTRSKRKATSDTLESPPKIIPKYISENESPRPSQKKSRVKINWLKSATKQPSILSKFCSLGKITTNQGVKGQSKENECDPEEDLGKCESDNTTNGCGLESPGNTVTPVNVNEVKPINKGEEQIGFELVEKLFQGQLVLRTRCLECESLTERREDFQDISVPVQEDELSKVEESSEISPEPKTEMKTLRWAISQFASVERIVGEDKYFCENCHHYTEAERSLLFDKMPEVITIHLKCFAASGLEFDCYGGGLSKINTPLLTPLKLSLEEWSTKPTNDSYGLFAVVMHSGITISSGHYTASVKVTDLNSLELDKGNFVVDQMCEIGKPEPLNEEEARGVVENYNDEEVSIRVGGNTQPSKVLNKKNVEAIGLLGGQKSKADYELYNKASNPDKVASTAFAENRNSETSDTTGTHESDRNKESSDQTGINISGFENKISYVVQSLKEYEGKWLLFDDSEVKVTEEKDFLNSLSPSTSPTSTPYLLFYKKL
Sequence of Cytochrome P450 2C19 (Homo sapiens) (P33261 whole entry, looked up): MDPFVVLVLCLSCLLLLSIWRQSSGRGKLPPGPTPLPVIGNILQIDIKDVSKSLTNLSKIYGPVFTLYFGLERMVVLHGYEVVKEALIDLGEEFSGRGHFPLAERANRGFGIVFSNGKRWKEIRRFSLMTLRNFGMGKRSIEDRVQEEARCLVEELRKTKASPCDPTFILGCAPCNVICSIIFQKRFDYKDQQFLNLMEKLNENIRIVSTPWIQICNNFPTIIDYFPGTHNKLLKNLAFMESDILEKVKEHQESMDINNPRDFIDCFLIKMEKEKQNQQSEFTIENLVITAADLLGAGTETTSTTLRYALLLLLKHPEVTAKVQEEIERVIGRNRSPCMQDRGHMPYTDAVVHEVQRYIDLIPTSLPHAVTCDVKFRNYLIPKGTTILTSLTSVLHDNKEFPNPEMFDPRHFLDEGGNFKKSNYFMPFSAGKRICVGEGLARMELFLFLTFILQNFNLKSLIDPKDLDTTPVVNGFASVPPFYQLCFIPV
Sequence of Cytochrome P450 2D6 (Homo sapiens) (P10635 whole entry, looked up): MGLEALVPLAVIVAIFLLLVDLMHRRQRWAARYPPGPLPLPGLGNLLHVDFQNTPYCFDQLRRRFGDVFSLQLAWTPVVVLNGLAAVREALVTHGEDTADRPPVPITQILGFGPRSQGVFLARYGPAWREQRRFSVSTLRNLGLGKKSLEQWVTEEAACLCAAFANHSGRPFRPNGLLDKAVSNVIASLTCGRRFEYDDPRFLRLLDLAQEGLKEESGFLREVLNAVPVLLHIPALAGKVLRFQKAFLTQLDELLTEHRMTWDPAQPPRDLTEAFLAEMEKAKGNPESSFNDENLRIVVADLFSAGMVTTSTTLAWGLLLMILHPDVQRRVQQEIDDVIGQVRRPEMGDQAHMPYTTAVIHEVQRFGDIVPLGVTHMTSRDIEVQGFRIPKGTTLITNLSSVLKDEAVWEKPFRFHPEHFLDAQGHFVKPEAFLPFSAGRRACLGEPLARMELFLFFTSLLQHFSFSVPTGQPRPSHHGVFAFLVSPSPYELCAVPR

As for `C=C1C(=O)O[C@@H]2C[C@@H](C)[C@@H]3C=CC(=O)[C@@]3(C)[C@@H](O)[C@H]12`, the Potency result in assay [1] was “inactive”.
Regarding `CC(=O)C1=C(O)[C@@H]2[C@@H]3c4c[nH]c5cccc(c45)C[C@@H]3C(C)(C)N2C1=O`, the Potency in assay [2] is 12.6 µM (active); in assay [3] it was > 46 µM (inactive); in [4] it was > 46 µM (inactive). Besides, the result in assay [5] was inactive. The Potency result in assay [6], in assay [7], in assay [8], in assay [1] and in assay [9] was “inactive” throughout. Also, in [10], the max response is -1.84% (inactive).
As for `CCCCC/C=C\C/C=C\C/C=C\C=C\[C@H](CCCC(=O)O)OO`, the activity change, negative = inhibition in assay [1] was 7.53% [at 0.59 µM] (inactive).
For the molecule `c1ccc2sc(C3(N4CCCC4)CCCCC3)cc2c1`, the Potency result in assay [1] and in assay [9] was “inactive” throughout. The Potency in [11] is 39.8 µM (active).
With `COc1ccc2[nH]cc(C3=CCNCC3)c2c1`, the Potency in assay [2] was 0.251 µM (active); in assay [3] it was > 46 µM (inactive); in [4] it was > 46 µM (inactive); in [12], 1.26 µM (active); in assay [9], 6.31 µM (active); in [11], 12.6 µM (active) and 35.5 µM (active). The Potency entry in assay [6] and in [1] was “inactive” in each case.
Consider `CC[C@H](Oc1ccc(Cl)cc1)C(=O)OC1C[C@H]2CC[C@@H](C1)N2C` (stereo partly specified), for which the Potency is > 46 µM (inactive) in assay [3], > 46 µM (inactive) in assay [4], 0.0063 µM (active) in assay [13] and 0.0158 µM (active) in assay [14]. In assay [15] (at 57.5 µM (top of the series)), the activity change, negative = inhibition is -0.561% (inactive). For the same molecule, the max response in assay [15] (measured here: cell count channel max response) was 16.1%; in assay [15] (measured here: lipid channel max response), 28.8%; in assay [10], 3.6% (inactive). Moreover, the Potency entry in assay [7], in assay [8], in assay [1] and in [9] was “inactive” throughout.
Take `NC(=O)[C@H](Cc1ccccc1)NC(=O)[C@H](Cc1c[nH]c2ccccc12)NC(=O)[C@@H]1CCCN1C(=O)[C@@H](N)Cc1ccc(O)cc1`: the activity change, negative = inhibition in [1] was 11.2% [at 6.83 µM] (inactive).
